Screening data (PubChem BioAssay)
CYP2C19 act: activators of human cytochrome P450 2C19; P33261; recombinant CYP2C19, luciferin-H EGE luminescence; active compounds read high; 0 = fully inhibited enzyme, 1 = untreated enzyme; activation factor at 5 µM; 96,000 tested, under 10 active;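 active = activation factor of at least 2 at 5 µM in the primary screen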;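 note: 0 = wells with 2.5 mM tranylcypromine and 1 = vehicle-only wells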
CYP2C9 inhib: inhibitors of human CYP2C9 | AID 777 | P11712 | hit rate 20% among 96,000 | CYP2C9 Supersomes, luciferin-H conversion, luminescence | inhibition, % at 5 µM;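 active = blocking of liver enzyme CYP2C9 beyond about 50% at 5 µM, limit read from the data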
CYP2C19 inhib: blocks human cytochrome P450 2C19. CYP2C19 Supersomes, luciferin-H EGE luminescence, 30 min. inhibition, % at 5 µM. hit rate 21% among 96,000;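 active = CYP2C19 inhibition above a set limit at 5 µM in the primary screen, cut at about 50% in these data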;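 note: plate controls were negative control wells for no effect and 2.5 mM tranylcypromine positive control for full effect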
CYP2C9 act: increases human cytochrome P450 2C9 activity. P11712. recombinant CYP2C9, luciferin-H conversion, luminescence; active compounds read high; factor 1 = untreated enzyme, 0 = blocked. activation factor at 5 µM. hit rate 1.4% among 96,000. AID 1024;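 active = activation factor of 2 or more for CYP2C9 at a 5 µM dose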;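 note: 0 = sulfaphenazole-blocked wells and 1 = vehicle-only wells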
Pyk2 oligo antag: antagonists of human Pyk2 oligomerization; Q14289; Q293 cells, Pyk2 FERM NanoBiT luminescence; active compounds read low; z-score (the deposit names both 25 µM and 10 µM); hit rate 0.83% among 99,000; AID 1347419;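 active = Z-score of -3 or lower, scaled per plate to the spread of control and sample wells; inactive = z-score above -3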;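 note: negative z-score means lost luminescence so less FERM oligomerization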
Target sequence (Q14289 whole entry, looked up): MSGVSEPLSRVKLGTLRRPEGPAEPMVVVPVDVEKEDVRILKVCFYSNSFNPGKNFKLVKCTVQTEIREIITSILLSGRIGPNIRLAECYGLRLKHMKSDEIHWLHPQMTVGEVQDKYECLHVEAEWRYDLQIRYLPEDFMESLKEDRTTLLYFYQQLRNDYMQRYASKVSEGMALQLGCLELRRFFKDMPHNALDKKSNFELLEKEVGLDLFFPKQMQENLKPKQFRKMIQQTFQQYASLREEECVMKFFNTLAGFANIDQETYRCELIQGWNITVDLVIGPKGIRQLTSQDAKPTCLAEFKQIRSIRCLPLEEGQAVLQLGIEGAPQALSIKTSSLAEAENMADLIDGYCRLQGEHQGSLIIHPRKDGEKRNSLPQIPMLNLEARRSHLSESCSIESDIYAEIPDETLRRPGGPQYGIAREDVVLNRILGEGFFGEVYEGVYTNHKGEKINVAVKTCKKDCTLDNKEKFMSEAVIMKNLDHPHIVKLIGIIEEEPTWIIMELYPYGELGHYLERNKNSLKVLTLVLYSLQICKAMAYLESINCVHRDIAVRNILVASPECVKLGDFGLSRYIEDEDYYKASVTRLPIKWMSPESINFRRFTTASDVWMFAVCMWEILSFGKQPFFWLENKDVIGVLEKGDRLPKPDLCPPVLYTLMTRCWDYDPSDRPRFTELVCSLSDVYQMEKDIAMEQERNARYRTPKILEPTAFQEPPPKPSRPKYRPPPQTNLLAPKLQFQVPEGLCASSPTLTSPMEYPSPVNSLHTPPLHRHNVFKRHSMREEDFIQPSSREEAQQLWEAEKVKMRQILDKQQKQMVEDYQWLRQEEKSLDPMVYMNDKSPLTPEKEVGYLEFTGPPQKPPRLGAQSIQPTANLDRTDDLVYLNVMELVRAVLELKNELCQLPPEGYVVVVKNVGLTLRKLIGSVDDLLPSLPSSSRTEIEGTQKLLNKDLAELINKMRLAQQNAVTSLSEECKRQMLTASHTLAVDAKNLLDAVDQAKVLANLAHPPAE
* hit, by the source's call. An excerpt weighted towards active compounds, which were near 28% of everything screened.

Results for CC(=O)N/C(=C/c1ccc2c(c1)OCO2)C(=O)NCC(=O)O ?
Pyk2 oligo antag: 0.68

How did O=C(Nc1c(C(=O)NCc2ccco2)cnn1-c1ccccc1)c1cccc(F)c1 do in these assays?
CYP2C19 act: 0.3; CYP2C9 inhib: 87*; CYP2C19 inhib: 67*; CYP2C9 act: 0.1; Pyk2 oligo antag: 0.33

How did CSc1nnc(-c2cnccn2)n1Cc1ccccc1 do in these assays?
CYP2C19 act: 0.8; CYP2C9 inhib: 4; CYP2C19 inhib: 22; CYP2C9 act: 1; Pyk2 oligo antag: 0.2

What do the screens show for `COCC(C)n1c(C)cc(C(=O)COC(=O)c2c(NC(C)=O)sc(C)c2C)c1C` (stereo not drawn)?
CYP2C19 act: 1; CYP2C9 inhib: 13; CYP2C19 inhib: 2; CYP2C9 act: 0.9; Pyk2 oligo antag: -0.21

What do the screens show for `COC(=O)c1ccccc1NC(=S)NC(=O)C1CC1`?
CYP2C19 act: 0.5; CYP2C9 inhib: 26; CYP2C19 inhib: 52*; CYP2C9 act: 0.7; Pyk2 oligo antag: -0.27

How did CCOC(=O)C1=C(CNCCc2ccc(Cl)cc2)NC(=O)NC1c1ccc2c(c1)OCO2 (stereo not drawn) do in these assays?
CYP2C19 act: 0.1; CYP2C9 inhib: 89*; CYP2C19 inhib: 86*; CYP2C9 act: 0.1; Pyk2 oligo antag: -1.1

Results for COCCNC(=O)CN(C(=O)Cn1nnc2ccccc21)c1ccc(F)c(Cl)c1 ?
CYP2C19 act: 0.4; CYP2C9 inhib: -5; CYP2C19 inhib: 56*; CYP2C9 act: 1.1; Pyk2 oligo antag: 0.74

What do the screens show for `COc1ccc(S(=O)(=O)Cc2ccc(C(=O)NCc3cccnc3)o2)cc1`?
CYP2C19 act: 0.1; CYP2C9 inhib: 58*; CYP2C19 inhib: 90*; CYP2C9 act: 0.4

What do the screens show for `COc1cccc(NC(=O)COC(=O)CCCc2c[nH]c3ccccc23)c1`?
CYP2C19 act: 0.7; CYP2C9 inhib: -70; CYP2C19 inhib: 30; CYP2C9 act: 1.7; Pyk2 oligo antag: 0.59

What do the screens show for `CCOc1cc(C)nc(N2CCN(C3CCCCC3)CC2)n1`?
CYP2C19 act: 0.4; CYP2C9 inhib: 42; CYP2C19 inhib: 62*; CYP2C9 act: 0.6; Pyk2 oligo antag: 0.2

Results for COC(=O)C1=C(C)N=C2SC(C)C(=O)N2C1/C=C/c1ccccc1OC (stereo not drawn) ?
CYP2C19 act: 0.2; CYP2C9 inhib: 63*; CYP2C19 inhib: 81*; CYP2C9 act: 0.4; Pyk2 oligo antag: 0.16

How did O=C(NCCC1=CCCCC1)c1cnsn1 do in these assays?
CYP2C19 act: 0.4; CYP2C9 inhib: 38; CYP2C19 inhib: 65*; CYP2C9 act: 0.6; Pyk2 oligo antag: -0.09

Results for CC1(O)N(Cc2ccccc2)C(=O)OC12CCCCC2 (stereo not drawn) ?
CYP2C19 act: 0.3; CYP2C9 inhib: 10; CYP2C19 inhib: 74*; CYP2C9 act: 0.9; Pyk2 oligo antag: 0.04

Results for COc1c(OC(C)=O)ccc(/C=C/c2ccc3ccccc3n2)c1[N+](=O)[O-] ?
CYP2C19 act: 0.1; CYP2C9 inhib: 27; CYP2C19 inhib: 89*; CYP2C9 act: 0.7; Pyk2 oligo antag: -1.5

How did CCOc1ccc(NC(=O)C2CC(=O)N(C(C)C)C2)cc1 (stereo not drawn) do in these assays?
CYP2C19 act: 1.1; CYP2C9 inhib: -4; CYP2C19 inhib: -6; CYP2C9 act: 1; Pyk2 oligo antag: 0.31

What do the screens show for `O=C(COc1ccc(/C=N/NC(=O)c2cc3ccccc3o2)cc1Br)Nc1ccccc1`?
CYP2C19 act: 0.9; CYP2C9 inhib: 43; CYP2C19 inhib: 11; CYP2C9 act: 0.6; Pyk2 oligo antag: 0.15

How did O=C(CN1C(=O)COc2ccccc21)N1CCc2ccccc2C1 do in these assays?
Pyk2 oligo antag: 0.47

Results for CC(=O)c1ccc(NC(=O)C2CC(c3ccc(F)cc3)=NO2)cc1 (stereo not drawn) ?
CYP2C19 act: 0.9; CYP2C9 inhib: 12; CYP2C19 inhib: 8; CYP2C9 act: 0.9; Pyk2 oligo antag: 0.13

Results for COc1ccc(-c2nc(C#N)c(NCCc3ccccc3)o2)cc1 ?
Pyk2 oligo antag: -1.3

What do the screens show for `O=C(c1ccncc1)N1CCN(c2ccc(F)cc2)CC1`?
CYP2C19 act: 0.1; CYP2C9 inhib: 31; CYP2C19 inhib: 91*; CYP2C9 act: 0.7; Pyk2 oligo antag: 0.77

How did O/N=C(\c1ccc(Cl)cc1)c1cc2ccccc2o1 do in these assays?
CYP2C19 act: 0.9; CYP2C9 inhib: 36; CYP2C19 inhib: 15; CYP2C9 act: 0.6; Pyk2 oligo antag: -0.87

Results for N#Cc1ccc(Oc2ccc(/C=N/O)cn2)cc1 ?
CYP2C19 act: 0.7; CYP2C9 inhib: -11; CYP2C19 inhib: 26; CYP2C9 act: 1.1; Pyk2 oligo antag: 0.35

What do the screens show for `CCCCc1cc(=O)oc2cc(C)cc(O)c12`?
CYP2C19 act: 0.4; CYP2C9 inhib: 68*; CYP2C19 inhib: 55*; CYP2C9 act: 0.3; Pyk2 oligo antag: -2.5

Results for COc1cccc(-n2nnnc2SCC(=O)NCc2ccc3c(c2)OCO3)c1 ?
CYP2C19 act: 0.1; CYP2C9 inhib: 60*; CYP2C19 inhib: 88*; CYP2C9 act: 0.4; Pyk2 oligo antag: -1.3

How did CCOC(=O)c1ccc(NC(=O)C(=O)NCC2CCCO2)cc1 (stereo not drawn) do in these assays?
CYP2C19 act: 0.8; CYP2C9 inhib: 16; CYP2C19 inhib: 18; CYP2C9 act: 0.8; Pyk2 oligo antag: 1.1

Results for COC(=O)CSc1nnc(CNC(=O)c2ccco2)n1-c1ccc(F)cc1 ?
CYP2C19 act: 1.2; CYP2C9 inhib: -15; CYP2C19 inhib: -20; CYP2C9 act: 1.1; Pyk2 oligo antag: 1.7

Results for CN(C)C(CNC(=O)c1cccc(S(=O)(=O)N2CC3(C)CC2CC(C)(C)C3)c1)c1ccco1 (stereo not drawn) ?
CYP2C19 act: 0.3; CYP2C9 inhib: 73*; CYP2C19 inhib: 75*; CYP2C9 act: 0.3; Pyk2 oligo antag: 1.3

What do the screens show for `COc1ccc2c(c1)CCc1c(C(=O)N3CCCc4ccccc43)noc1-2`?
CYP2C19 act: 0.1; CYP2C9 inhib: 75*; CYP2C19 inhib: 90*; CYP2C9 act: 0.3; Pyk2 oligo antag: -2.7

How did O=c1c2[nH]c3ccc(Cl)cc3c2ncn1CCN1CCCCC1 do in these assays?
CYP2C19 act: 0.3; CYP2C9 inhib: 59*; CYP2C19 inhib: 74*; CYP2C9 act: 0.4; Pyk2 oligo antag: -0.5

How did CCc1n[nH]c2c1/C(=N\O)CC(c1ccccc1)C2 (stereo not drawn) do in these assays?
CYP2C19 act: 0; CYP2C9 inhib: 98*; CYP2C19 inhib: 96*; CYP2C9 act: 0; Pyk2 oligo antag: -1.1

What do the screens show for `O=C(Nc1ccc(Oc2cccnc2)cc1)c1ccccc1F`?
CYP2C19 act: 0.1; CYP2C9 inhib: 97*; CYP2C19 inhib: 93*; CYP2C9 act: 0; Pyk2 oligo antag: 0.39
